In PubChem BioAssay AID1689 (NMMLSC, 2009):
Potency and affinity values are given separately. Active and inactive are the calls of the source.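 How the source made its calls: active means curve fits scoring over 52 on a 0 to 100 blend rewarding potency under 10 µM and span over 20%; inactive means the rest.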

Each compound was assayed against ATP-dependent translocase ABCB1 (Homo sapiens) (UniProt P08183) (assay: inhibition of P-gp mediated JC-1 efflux – Jurkat-DNR cells, flow cytometry, dose response (AID 1689)). Conditions: series mostly up to 66.6 µM.
Sequence of ATP-dependent translocase ABCB1 (Homo sapiens) (P08183 whole entry, looked up): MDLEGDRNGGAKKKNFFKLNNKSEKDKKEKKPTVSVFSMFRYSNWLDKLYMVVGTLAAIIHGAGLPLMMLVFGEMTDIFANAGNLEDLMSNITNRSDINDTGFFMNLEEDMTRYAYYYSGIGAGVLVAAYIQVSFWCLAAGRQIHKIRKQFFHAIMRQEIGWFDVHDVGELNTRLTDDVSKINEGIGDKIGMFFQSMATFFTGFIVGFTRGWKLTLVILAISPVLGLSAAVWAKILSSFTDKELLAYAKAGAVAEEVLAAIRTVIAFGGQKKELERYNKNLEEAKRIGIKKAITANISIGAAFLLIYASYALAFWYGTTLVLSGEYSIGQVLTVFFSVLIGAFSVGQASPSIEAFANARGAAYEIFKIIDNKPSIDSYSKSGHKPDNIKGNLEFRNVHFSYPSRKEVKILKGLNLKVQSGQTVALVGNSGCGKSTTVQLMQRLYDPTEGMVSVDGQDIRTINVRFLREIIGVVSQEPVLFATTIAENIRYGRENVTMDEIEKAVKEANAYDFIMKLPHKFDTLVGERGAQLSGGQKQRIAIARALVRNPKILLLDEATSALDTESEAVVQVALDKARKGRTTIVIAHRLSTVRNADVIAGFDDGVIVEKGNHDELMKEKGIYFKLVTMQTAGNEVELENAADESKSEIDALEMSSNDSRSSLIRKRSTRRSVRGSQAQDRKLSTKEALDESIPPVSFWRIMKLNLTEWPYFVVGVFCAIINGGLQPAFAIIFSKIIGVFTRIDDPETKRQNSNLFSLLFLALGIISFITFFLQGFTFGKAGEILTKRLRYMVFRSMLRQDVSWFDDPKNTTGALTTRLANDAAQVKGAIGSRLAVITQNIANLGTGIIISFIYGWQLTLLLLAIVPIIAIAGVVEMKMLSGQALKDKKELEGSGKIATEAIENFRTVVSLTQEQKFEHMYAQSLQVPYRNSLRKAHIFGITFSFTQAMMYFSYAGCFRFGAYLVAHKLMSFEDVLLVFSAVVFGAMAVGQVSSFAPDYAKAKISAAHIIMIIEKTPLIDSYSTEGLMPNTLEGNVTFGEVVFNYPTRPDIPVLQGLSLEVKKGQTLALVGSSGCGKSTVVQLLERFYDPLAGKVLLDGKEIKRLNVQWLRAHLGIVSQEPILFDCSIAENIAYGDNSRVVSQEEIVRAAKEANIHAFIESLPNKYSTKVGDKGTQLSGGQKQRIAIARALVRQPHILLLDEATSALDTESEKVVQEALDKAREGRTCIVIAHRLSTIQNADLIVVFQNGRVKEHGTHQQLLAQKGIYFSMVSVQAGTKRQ

outcome, inactive:
COc1cccc(-c2nc(N3CC(C)CC(C)C3)c3ccccc3n2)c1O (stereo not drawn)
CNc1nc2cc([N+](=O)[O-])c([N+](=O)[O-])cc2nc1NC
CCOc1ccccc1NC(=O)C(OC(=O)c1ccc(N(C)C)cc1)c1ccccc1 (stereo not drawn)
COc1ccccc1Nc1nc2nonc2nc1N1CCCCC1C (stereo not drawn)
Cc1cc(C)c(C#N)c(SCc2c(F)cccc2[N+](=O)[O-])n1
COC(=O)c1cc(NC(=O)c2ccccc2)c(=O)oc1/C=C/Nc1ccc(Oc2ccccc2)cc1
CC(=O)Nc1ccc(Nc2ccc(S(=O)(=O)C(F)(F)F)cc2[N+](=O)[O-])cc1
N#CC(C#N)=C1C=C2C=C(N3CCOCC3)CCC2CC1 (stereo not drawn)
CCCCN1/C(=C/c2ccc3ccccc3[n+]2CC)Sc2ccccc21
Cc1c(C(=O)Nc2ccc(F)cc2)c2ccccn2c1CCc1ccncc1
CN1CCN(C2=CC3=CC(=C(C#N)C#N)CCC3CC2)CC1 (stereo not drawn)
COC(=O)c1ccc(C(C(=O)NC2CCCCC2)N(Cc2ccccc2)C(=O)Cc2cccs2)cc1 (stereo not drawn)
CCN(CC)C1=CC2=CC(=C(C#N)C#N)CCC2CC1 (stereo not drawn)
COc1ccc(CCNC(=O)COC(=O)/C=C/c2ccc(OC)c(OC)c2)cc1
N#CC(C#N)=C1C=C2C=C(N3CCCCCC3)CCC2CC1 (stereo not drawn)
COc1cc(C(=O)Nc2ccc(S(=O)(=O)NC(C)C)cc2)cc(OC)c1OC
COc1ccc2cc(C(=O)OC(C)C)sc(=O)c2c1OC
CC1=NN(c2ccc([N+](=O)[O-])cc2)C(=O)/C1=C/N(C)C
O=[N+]([O-])c1ccc(Nc2nc(Cl)nc(NCCO)n2)cc1
CN(C)c1ccc(/C=C2\SC(=S)N(Nc3ncc(C(F)(F)F)cc3Cl)C2=O)cc1
CCCCN(C)C1=CC2=CC(=C(C#N)C#N)CCC2CC1 (stereo not drawn)
CC(C)C(NS(=O)(=O)c1ccccc1)C(=O)OCc1cc([N+](=O)[O-])cc2c1OCOC2 (stereo not drawn)

inhibition, inactive:
CCOC(=O)c1sc2cc([N+](=O)[O-])cc(SCC(C)C)c2c1N 56.3% [at 2.47 µM]
